# High-throughput results: PubChem, National Center for Advancing Translational Sciences (NCATS)
# Shown are actives, neighbours in structure and some others; about 7.4% of the full set was active somewhere.
# ELG1 genotox: genotoxicity induction in ELG1-luciferase HEK293T cells. HEK293T ELG1-luciferase reporter, luminescence, 16 h. Potency, µM (doses to about 46 µM), for the others: at the top dose activity change, positive = activation, hits mostly activators. 1.3% of 330,000 active. AID 504466; note: % of control where 0% means no effect; nearly all actives have a fitted effect of over 60% in size
#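 Step 1: seed 2,000 HEK293T ELG1-luciferase cells per well. Step 2: add compound or DMSO, incubate 16 hr at 37 °C. Step 3: ONE-Glo, 30 min at room temperature, read luminescence.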
# FLuc modulator: inhibits or activates purified firefly luciferase, miR-21 counter-screen; P08659; purified FLuc, Km substrates, luminescence inhibition; Potency, µM (series often up to 57.5 µM), for inactives: top-dose activity change, negative = inhibition, usual class: inhibitors; 6.9% of 360,000 active; AID 588342;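 note: plate controls were vehicle for no effect and reference inhibitor for full effect; nearly all actives have a fitted effect of over 55% in size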
# Target sequence (P08659 whole entry, looked up): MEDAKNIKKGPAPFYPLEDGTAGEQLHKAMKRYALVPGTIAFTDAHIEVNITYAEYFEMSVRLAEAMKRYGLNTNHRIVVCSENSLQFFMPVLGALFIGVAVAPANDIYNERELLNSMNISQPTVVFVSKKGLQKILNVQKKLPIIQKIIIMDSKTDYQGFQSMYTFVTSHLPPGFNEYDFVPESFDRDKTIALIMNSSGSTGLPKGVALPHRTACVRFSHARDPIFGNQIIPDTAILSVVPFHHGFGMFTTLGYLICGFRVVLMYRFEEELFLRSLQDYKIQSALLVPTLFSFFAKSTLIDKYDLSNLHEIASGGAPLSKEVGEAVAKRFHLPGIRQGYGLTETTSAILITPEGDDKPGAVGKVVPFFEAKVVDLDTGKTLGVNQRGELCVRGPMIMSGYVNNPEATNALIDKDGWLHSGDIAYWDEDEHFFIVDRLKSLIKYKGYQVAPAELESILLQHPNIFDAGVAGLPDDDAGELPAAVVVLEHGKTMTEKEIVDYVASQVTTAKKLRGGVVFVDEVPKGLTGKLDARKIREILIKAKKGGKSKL
#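 Purified P. pyralis luciferase (10nM final) with 10uM D-luciferin and 10uM ATP (Km levels) in 50mM Tris acetate pH 7.5, 10mM Mg acetate, 0.01% Tween-20, 0.05% BSA; qHTS 6-point titration, ~60 µM downward; luminescence read.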
# NPC1 prom act: activators of NPC1 promoter. 2.4% of 320,000 active. Huh7 NPC1 promoter luciferase reporter, 24 h. Potency, µM (doses to about 9.22 µM), inactives show top-dose activation, most hits filed as activators; note: % of control where 0% means no effect; nearly all actives have a fitted effect of over 60% in size
#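 Quantitative HTS used a cell-based reporter: Huh7 cells stably bearing the NPC1 promoter upstream of luciferase were treated with compounds for 24 h, and promoter activation was read as luminescence.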
# SMN2 splice enh: enhancers of SMN2 splice variant expression. HEK293 SMN2-luciferase splicing reporter, luminescence, 30-36 h. Potency, µM (top dose mostly 46.1 µM), for inactives: at the highest dose activity change, positive = activation, actives largely listed as activators. 2.8% of 210,000 active; note: % of control where 0% means no effect; nearly all actives have a fitted effect of over 55% in size
#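 HEK293 cells carry an SMN2 minigene-luciferase reporter in which exon 7 inclusion puts luciferase in frame. Cells were seeded at 2000 cells/well, attached for 10-12 hours, then exposed to compounds for 30-36 hours at 37C before ONE-Glo luminescence.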
# Rab9 promoter act: activates the Rab9 promoter; Potency, µM (series often up to 9.22 µM), for inactives: at the highest dose activation, negative = inhibition, usual class: activators; 2.8% of 320,000 active; Huh7 Rab9 promoter-luciferase reporter, luminescence, 24 h; note: % of control where 0% means no effect; nearly all actives have a fitted effect of over 60% in size
#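 Steps: seed 1500 Huh7 Rab9-luc cells per well, rest 2 h at 37 °C; add compound in DMSO; incubate 24 h; add luciferase reagent, 10 min ambient; read luminescence.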
# Numbers without * were called inactive; ? = inconclusive; . = no result given; [ ] = dose if it differs, or a comment. Calls come from the whole dose curve; as a rule, active = well fitted curve in the direction sought with a large enough effect; inconclusive = small, poorly fitted or top-dose-only effect, or another doubt; inactive = no such curve, though single readings can be large; an effect the other way counts as inactive or inconclusive. Potency is the fitted concentration of half-maximal effect.
SMILES,ELG1 genotox,FLuc modulator,NPC1 prom act,SMN2 splice enh,Rab9 promoter act
CC(=O)c1ccc(NS(=O)(=O)c2ccc(N)cc2)cc1,?,-1%,-3%,12%,0%
COc1ccc(C(=O)Nc2cc(C(=O)NCCc3ccccc3)ccc2Cl)cc1,16%,?,10%,10µM*,26%
O=C(O)C(=O)/C(=C\c1ccccc1)c1ccc2ccccc2n1,9.2µM*,-19%,3%,.,2%
Cc1ccnc(NC(=O)CNC(=O)COc2ccccc2)c1,?,19µM*,13%,.,7%
Cc1cc(=O)c2c(O)c3c(O)cc(O)c4c5c(O)cc(O)c6c(O)c7c(=O)cc(C)c8c1c2c(c34)c(c65)c78,.,.,.,-80%,.
CCc1ccc2oc(-c3ccc(OC)cc3)cc(=Nc3cccc(C(=O)O)c3)c2c1,4.1µM*,5.4µM*,?,?,3.2µM*
CC(NC(=O)C1CCC(CNS(=O)(=O)c2ccccc2)CC1)c1ccc2c(c1)OCCO2 (centres undefined),-7%,1%,-2%,-11%,-12%
Cc1ccc(C(=O)N2CCC(C)CC2)cc1NC(=O)c1nsc2ccccc12,.,-21%,.,.,.
COc1cccc(CC2(CO)CCCN(Cc3ccc(OC)c(C)c3OC)C2)c1 (centres undefined),-12%,-2%,-5%,.,-9%
O=C(c1ccccc1)c1ccc2nc(-c3ccc(NC(=O)c4ccccc4Br)cc3)[nH]c2c1,-3%,-14%,0%,-30%,8%
FC(F)C(F)(F)C1=CC(c2ccccc2)=NCCN1,1%,3%,-4%,1%,6%
COc1ccc(-c2csc(NC(=O)c3ccoc3C)n2)cc1,?,12µM*,?,14%,?
CC(=O)c1ccc(OCc2cc(C(=O)NC3CCCCC3)no2)cc1,-6%,?,3.5µM*,.,4µM*
Cc1cc(C(=O)N2CCN(Cc3ccccc3)CC2)on1,-1%,-1%,-5%,-7%,3%
Cc1cc2n(n1)C(c1ccc3c(c1)OCO3)Nc1c(C)cccc1-2 (centres undefined),-4%,-7%,-1%,4µM*,-2%
Nc1ccc(C(=O)OCCc2ccccc2)cc1,?,0.6µM*,3.5µM*,.,3.2µM*
CCn1c(-c2cc(-c3ccc(C)cc3)nc3ccccc23)n[nH]c1=S,7%,6.7µM*,9%,5%,9%
CCOc1ccccc1NC(=O)c1ccc2c(Cl)c3c(nc2c1)CCC3,.,0.85µM*,.,22%,.
COc1cccc(CC(NC(C)=O)C(=O)NC2CCN(C(=O)c3ccncc3)CC2)c1OC (centres undefined),3%,-2%,0%,.,5%
Cc1c(-c2ccc(F)cc2)[n+](=O)c(-c2ccc(F)cc2)c(C)n1[O-],3%,2%,7%,0%,-3%
CC(/C=C/c1ccco1)=N\NC(=O)c1cc(Cl)ccc1O,-2%,?,8%,-23%,?
O=C(Nc1ccccn1)c1ccc2ccccc2c1O,23%,21µM*,3.2µM*,.,3.2µM*
COc1ccccc1NC(=O)CSc1nnc(-c2ccc(C)cc2)o1,?,-11%,1.6µM*,2.5µM*,1.3µM*
Nc1ccc(Nc2nc3ccccc3[nH]2)cc1,0%,-22%,2%,.,3%
ClCc1csc(-c2ccccc2Cl)n1,-2%,-6%,-7%,-18%,-1%
SMILES,ELG1 genotox,FLuc modulator,NPC1 prom act,SMN2 splice enh,Rab9 promoter act
Cc1ccccc1/C=N\NC(=O)c1csnn1,19%,?,18%,12%,19%
O=C(Cn1c(=O)oc2cc(Cl)ccc21)Nc1cccc(C(F)(F)F)c1,.,-2%,.,.,.
Cc1cccc(C(=O)CC(=O)c2cc(Cl)ccc2O)c1,-7%,-12%,-2%,-98%,-2%
Cc1ccnc(NC(=O)CNC(=O)c2ccc3ccccc3c2)c1,21µM*,?,0%,.,-2%
COc1ccc2nc(N3C(=O)CNC3=S)sc2c1,21µM*,2.4µM*,3.5µM*,.,1.3µM*
O=C(CSc1nnc(NC(=O)c2cccc(F)c2)s1)NC1CCCC1,16%,6µM*,17%,.,18%
Cc1ccc2cccc(Oc3cnccn3)c2n1,1%,3%,-3%,16%,7%
Cc1ccc(NC(=O)C(=O)NCCCN2CCCC2=O)cc1,2.1µM*,12µM*,2.2µM*,.,1.4µM*
COc1cc(C(=O)O)ccc1OCc1ccncc1,-5%,0%,0%,.,0%
CCN(CC)c1ccc(/C=N/N=C(N)N)c(O)c1,10%,-5%,-11%,-37%,-19%
Cc1ccc(Cn2c(C)c(CNCc3ccc(OC(C)C)cc3)c(C(=O)O)c2C)cc1,.,0%,.,7%,.
COc1ccc(N=CC2=C(O)c3ccccc3C2=O)cc1,?,0.15µM*,0.71µM*,4µM*,0.32µM*
CCN(CC)S(=O)(=O)c1ccc(NC(=O)c2nn(C)c3c2CSc2ccccc2-3)cc1,.,1%,.,.,.
Oc1ccc(/C=C/c2ccc3cccc(O)c3n2)cc1Br,18µM*,17µM*,16%,.,29%
COc1ccc(-c2n[nH]c(=S)n2-c2ccc(Br)cc2)cc1OC,3%,4%,0%,.,3%
CCn1ncc(/C=C2/SC(=S)NC2=O)c1C,-1%,15µM*,1%,13%,2%
Cc1cccc(NC(=O)c2nc[nH]c2C(=O)NCC(=O)OC(C)(C)C)c1,-6%,-7%,-4%,.,-1%
Clc1ccc(/C=C\c2nccc3c2[nH]c2ccccc23)cc1,17%,3.8µM*,27%,10%,21%
COc1ccc(C(=O)N/N=C/C(Br)=C/c2ccccc2)cc1,-2%,3µM*,9%,11%,19%
O=C(Nc1ccccc1-c1nc2ccccc2s1)C1=COCCO1,-3%,4%,-5%,-18%,-3%
Cc1ccc(NC(=O)Cn2c(=O)n(CCC(C)C)c(=O)c3cccnc32)cc1C,.,-2%,.,-15%,.
O=C(Nc1ccc2c(c1)OCO2)c1cc(Cl)ccn1,?,4.8µM*,1.8µM*,.,1.3µM*
CC(C)(C)c1ccc(O)c(CN(Cc2cc(C(C)(C)C)ccc2O)c2ccccc2)c1,.,.,.,-2%[9.22 µM],.
CN(CC(=O)Nc1ccc(N2CCOCC2)cc1)Cc1cc(=O)n2ccsc2n1,18%,-2%,0%,4%,-7%
N[C@@H](CSS(=O)(=O)O)C(=O)O,.,.,.,3%,.
SMILES,ELG1 genotox,FLuc modulator,NPC1 prom act,SMN2 splice enh,Rab9 promoter act
COc1ccc2nc(SCC(=O)N3CCNC3=O)[nH]c2c1,?,21µM*,2.5µM*,?,2µM*
O=C(NCCCO)c1ccc2nc(-c3ccco3)c(-c3ccco3)nc2c1,-6%,19µM*,0%,-17%,2%
COc1ccc(NC(=S)c2ccc(N(C)C)cc2)cc1,?,2.1µM*,4µM*,11µM*,1.3µM*
O=C(COc1ccc(Cl)cc1)OCc1csc(Nc2ccccc2)n1,2%,-17%,-1%,-7%,-2%
COc1cccc(NC(=O)c2sc3nc(C)c(C(=O)Nc4ccc(C)cc4C)c(-c4ccccc4Cl)c3c2N)c1,.,-8%,.,4%,.
O=C(OCC(=O)c1ccc(Cl)s1)c1cnccn1,2%,19µM*,-5%,.,8%
